PubChem BioAssay (EPA / NIEHS)
Values joined by “and” are separate entries in the source; they are usually repeats but may differ in a detail not shown here. Equal values may be shown once. Where a structure was tested more than once in an assay, its records may differ in their call. Active and inactive are the calls of the source. The calls were made as follows: active = hit-call score of the fitted dose curve at least 0.9, where 1 is the maximum; inactive = score below 0.9.

Experiments:
[1] = BSK_MyoF_SRB: Viability Assessment in the BioMAP Diversity Plus: MyoF Assay (AID 2284267); settings: primary human lung fibroblasts;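 also: total protein by SRB absorbance in parallel cultures as cytotoxicity measure; cells assessed 24 h after compound addition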
How it was run: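 Lung fibroblast cultures, 24 h post-dose; fix 10% TCA, stain 0.1% SRB, read 560 nm. Signal = total protein as cytotoxicity measure; fitted relative to DMSO negative control.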

[2] = read-out: Matrix Metallopeptidase 1 (MMP1), MMP1 (gene 4312); experiment: BSK_MyoF_MMP1: BioMAP Diversity Plus: MyoF Assay for Matrix Metallopeptidase 1 (MMP1) Biomarker Activity (AID 2284268); settings: primary human lung fibroblasts
How it was run: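 Human lung fibroblasts (MyoF system) exposed to chemical for 24 h in 96-well format; MMP1 biomarker quantified by ELISA, with activity fitted in the positive direction relative to DMSO baseline.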

[3] = read-out: TIMP metallopeptidase inhibitor 1 (TIMP1), TIMP1 (gene 7076); experiment: BSK_MyoF_TIMP1: BioMAP Diversity Plus: MyoF Assay for TIMP metallopeptidase inhibitor 1 (TIMP1) Biomarker Activity (AID 2284269); settings: primary human lung fibroblasts
How it was run: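 TIMP-1 levels were determined by ELISA in human lung fibroblasts treated for 24 h. DMSO served as negative control and baseline for upward curve fitting.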

KRT18 (gene 3875) [4] = experiment: BSK_BF4T_Keratin818: BioMAP Diversity Plus: BF4T Assay for Keratin 818 Biomarker Activity (AID 2284266); settings: primary human bronchial epithelial cells with fibroblasts
How it was run: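 Keratin 8/18 levels quantified by ELISA after 24 h chemical treatment of bronchial epithelial cell/dermal fibroblast co-cultures, fitted in positive direction relative to DMSO. Parallel SRB staining tracks overt cytotoxicity.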

[5] = read-out: Matrix Metallopeptidase 3 (MMP3), MMP3 (gene 4314); experiment: BSK_BF4T_MMP3: BioMAP Diversity Plus: BF4T Assay for Matrix Metallopeptidase 3 (MMP3) Biomarker Activity (AID 2284271); settings: primary human bronchial epithelial cells with fibroblasts
How it was run: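 MMP-3 level read by ELISA after 24 h chemical exposure of bronchial epithelial cell/dermal fibroblast co-cultures, fitted upward relative to DMSO. Parallel cultures stained with 0.1% SRB after TCA fixation gauge overt cytotoxicity.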

[6] = read-out: Tissue plasminogen activator (tPA), PLAT (gene 5327); experiment: BSK_BF4T_tPA: BioMAP Diversity Plus: BF4T Assay for Tissue plasminogen activator (tPA) Biomarker Activity (AID 2284272); settings: primary human bronchial epithelial cells with fibroblasts
How it was run: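 tPA level quantified by ELISA at 24 h post-treatment in bronchial epithelial/dermal fibroblast co-cultures, gain of signal scored against DMSO baseline. Parallel cultures stained with 0.1% SRB (560 nm) to flag overt cytotoxicity.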

[7] = read-out: Plasminogen Activator Inhibitor-1 (PAI1), SERPINE1 (gene 5054); experiment: BSK_BF4T_PAI1: BioMAP Diversity Plus: BF4T Assay for Plasminogen Activator Inhibitor-1 (PAI1) Biomarker Activity (AID 2284273); settings: primary human bronchial epithelial cells with fibroblasts
How it was run: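 PAI-1 levels quantified by ELISA 24 h post-dosing in bronchial epithelial cell plus dermal fibroblast cultures. Signal gain referenced to DMSO baseline. Sulforhodamine B total-protein staining of parallel wells checked cytotoxicity.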

[8] = read-out: urokinase Plasminogen Activator (uPA), PLAU (gene 5328); experiment: BSK_BF4T_uPA: BioMAP Diversity Plus: BF4T Assay for urokinase Plasminogen Activator (uPA) Biomarker Activity (AID 2284275); settings: primary human bronchial epithelial cells with fibroblasts
How it was run: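 uPA levels measured by ELISA at 24 hours in BF4T cultures (bronchial epithelial cells plus dermal fibroblasts) and compared with DMSO; cytotoxicity tracked in parallel cultures by sulforhodamine B staining.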

[9] = read-out: Interleukin-8 (IL8), CXCL8 (gene 3576); experiment: BSK_IMphg_IL8: BioMAP Diversity Plus: IMphg Assay for Interleukin-8 (IL8) Biomarker Activity (AID 2284277); settings: primary human endothelial cells with macrophages
How it was run: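 IL-8 levels were measured by ELISA 24 h after dosing in primary human venular endothelial cell–macrophage cultures, referenced to DMSO; parallel SRB staining monitored overt cytotoxicity.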

[10] = read-out: Intercellular Adhesion Molecule 1 (ICAM1), ICAM1 (gene 3383); experiment: BSK_BE3C_ICAM1: BioMAP Diversity Plus: BE3C Assay for Intercellular Adhesion Molecule 1 (ICAM1) Biomarker Activity (AID 2284278); settings: primary human bronchial epithelial cells;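 also: cell-surface ICAM-1 protein level quantified by ELISA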
How it was run: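 ELISA read-out of ICAM-1 on human lung bronchial epithelial primary cells, 24 h post-dosing; positive-direction curve fit, DMSO = baseline. SRB total-protein staining of parallel cultures flagged overt cytotoxicity.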

[11] = read-out: Interferon-inducible T-cell alpha chemoattractant (ITAC), CXCL11 (gene 6373); experiment: BSK_BE3C_ITAC: BioMAP Diversity Plus: BE3C Assay for Interferon-inducible T-cell alpha chemoattractant (ITAC) Biomarker Activity (AID 2284279); settings: primary human bronchial epithelial cells
How it was run: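 The assay measures I-TAC levels by ELISA in human primary bronchial epithelial cell cultures 24 hours after chemical treatment. Values reflect signal increase over the DMSO baseline.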

[12] = read-out: Interleukin-8 (IL8), CXCL8 (gene 3576); experiment: BSK_BE3C_IL8: BioMAP Diversity Plus: BE3C Assay for Interleukin-8 (IL8) Biomarker Activity (AID 2284280); settings: primary human bronchial epithelial cells
How it was run: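 Measured at 24 h after treatment, IL-8 from human primary bronchial epithelial cells is determined by ELISA, and the response is modelled as increasing relative to DMSO negative control.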

[13] = read-out: Epidermal growth factor receptor (EGFR), EGFR (gene 1956); experiment: BSK_BE3C_EGFR: BioMAP Diversity Plus: BE3C Assay for Epidermal growth factor receptor (EGFR) Biomarker Activity (AID 2284281); settings: primary human bronchial epithelial cells
How it was run: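 Measured 24 h after dosing in primary human bronchial epithelial cultures, EGFR was read by ELISA; gain of signal over DMSO control defined activity.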

KRT18 (gene 3875) [14] = experiment: BSK_BE3C_Keratin818: BioMAP Diversity Plus: BE3C Assay for Keratin 818 Biomarker Activity (AID 2284282); settings: primary human bronchial epithelial cells
How it was run: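 ELISA read-out of Keratin 8/18 in BE3C human bronchial epithelial cultures, 24 h post-dosing; positive-direction fit vs DMSO baseline.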

[15] = read-out: Plasminogen activator inhibitor-1 (PAI1), SERPINE1 (gene 5054); experiment: BSK_CASM3C_PAI1: BioMAP Diversity Plus: CASM3C Assay for Plasminogen activator inhibitor-1 (PAI1) Biomarker Activity (AID 2284284); settings: primary human coronary artery smooth muscle cells
[16] = read-out: Vascular cell adhesion molecule 1 (VCAM1), VCAM1 (gene 7412); experiment: BSK_IMphg_VCAM1: BioMAP Diversity Plus: IMphg Assay for Vascular cell adhesion molecule 1 (VCAM1) Biomarker Activity (AID 2284286); settings: primary human endothelial cells with macrophages
How it was run: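 ELISA read-out of VCAM-1 on venular endothelial cell/macrophage co-cultures at 24 h post-treatment, with DMSO as baseline and positive-direction fitting. Parallel sulforhodamine B total-protein staining (560 nm) served as the overt cytotoxicity measure.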

[17] = read-out: TIMP metallopeptidase inhibitor 2 (TIMP2), TIMP2 (gene 7077); experiment: BSK_hDFCGF_TIMP2: BioMAP Diversity Plus: hDFCGF Assay for TIMP metallopeptidase inhibitor 2 (TIMP2) Biomarker Activity (AID 2284289); settings: primary human foreskin fibroblasts
How it was run: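 Primary human foreskin fibroblasts in the hDFCGF system, dosed for 24 h; TIMP-2 level measured by ELISA, fitted in the positive direction against DMSO; cytotoxicity checked in parallel by sulforhodamine B total protein staining.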

[18] = read-out: Interleukin-1 alpha (IL1a), IL1A (gene 3552); experiment: BSK_IMphg_IL1a: BioMAP Diversity Plus: IMphg Assay for Interleukin-1 alpha (IL1a) Biomarker Activity (AID 2284290); settings: primary human endothelial cells with macrophages
How it was run: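 IL-1α is quantified by ELISA at 24 h in the endothelial/macrophage IMphg co-culture, with gain of signal fitted relative to DMSO. Parallel SRB total-protein staining flags overt toxicity.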

[19] = read-out: Macrophage colony-stimulating factor (MCSF), CSF1 (gene 1435); experiment: BSK_IMphg_MCSF: BioMAP Diversity Plus: IMphg Assay for Macrophage colony-stimulating factor (MCSF) Biomarker Activity (AID 2284293); settings: primary human endothelial cells with macrophages
How it was run: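 M-CSF was measured by ELISA in human venular endothelial cell/macrophage co-cultures dosed for 24 hours. Sulforhodamine B staining of parallel cultures assessed cytotoxicity; data fitted against DMSO baseline.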

[20] = read-out: Interleukin-10 (IL10), IL10 (gene 3586); experiment: BSK_IMphg_IL10: BioMAP Diversity Plus: IMphg Assay for Interleukin-10 (IL10) Biomarker Activity (AID 2284294); settings: primary human endothelial cells with macrophages
How it was run: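 IL-10 read by ELISA after 24 h chemical exposure of primary human venular endothelial cell/macrophage cocultures, with DMSO as baseline. Parallel SRB staining (560 nm) gauged overt cytotoxicity.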

Measured: AC50

c1ccc2c(c1)sc1ccccc12
inactive: [1] | [2] | [3]

N#Cc1c(-c2ccc(Cl)cc2)[nH]c(C(F)(F)F)c1Br
active: [1] 0.802 µM | [3] 20 µM
inactive: [2]

C=CC(=O)OCC(F)(F)C(F)F
inactive: KRT18 (gene 3875) [4] | [1] | [2] | [3] | [5] | [7] | [8] | [9] | [10] | [11] | [12] | [13] | KRT18 (gene 3875) [14] | [15] | [16] | [18] | [19]
active: [1] 41.2 µM | [2] 44 µM | [3] 47.6 µM | [6] 30 µM and 29.3 µM | [16] 30 µM | [17] 5.95 µM and 20.8 µM | [20] 43.4 µM and 39.2 µM

CC(C)(C)c1ccccc1OP(=O)(Oc1ccccc1)Oc1ccccc1
active: [1] 20 µM | [2] 5.26 µM | [3] 26.8 µM

N#Cc1cc([N+](=O)[O-])ccc1N
inactive: [1] | [2] | [3]

Cc1ccc2c(c1N)C(=O)c1ccccc1C2=O
inactive: [1] | [2] | [3]

C=CC(=O)OCC(CC)(COC(=O)C=C)COC(=O)C=C
active: [1] 2.91 µM | [2] 3.88 µM | [3] 9.61 µM

O=C(O)C=CC(F)(C(F)(F)F)C(F)(F)F
inactive: all assays above

OCC(F)(F)OC(F)(F)C(F)(F)OC(F)(F)C(F)(F)OC(F)(F)CO
inactive: KRT18 (gene 3875) [4] | [1] | [2] | [3] | [5] | [7] | [8] | [9] | [10] | [11] | [12] | [13] | KRT18 (gene 3875) [14] | [15] | [16] | [17] | [18] | [19]
active: [6] 30 µM and 24 µM | [11] 30 µM | [17] 8.46 µM | [19] 24.7 µM | [20] 30 µM
